An excerpt weighted towards active compounds, which were near 2% of everything screened.
FUS yeast rescue – FUS proteinopathy suppression in yeast. 390,000 tested, 0.24% active. Potency, µM (doses to about 76.6 µM), most hits filed as activators. AID 1347120. S. cerevisiae FUS-expressing, growth rescue, OD600, 24 h; further: nearly all actives have a fitted effect of over 55% in size
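Read-out: OD at 600 nm after 24hr at 30C, reporting rescue of FUS-induced yeast toxicity. Cells at OD 0.005 in galactose (2%) minimal medium; compounds tested in a dilution series; CP55940 titration from 92uM final as control.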
TDP43 rescue – inhibitors of TDP-43 toxicity in yeast; TDP-43 expressing yeast growth rescue, BacTiter-Glo, 24 h; 410,000 tested, 1.8% active; Potency, µM (highest dose often 46.1 µM), actives largely listed as activators; further: nearly all actives have a fitted effect of over 50% in size
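Readout is BacTiter-Glo luminescence of cell growth, so inhibitors register as activators. TDP-43-expressing yeast at OD600=0.02 in galactose medium, after raffinose pregrowth to mid-log, were incubated with compound for 24 hr at 30 deg C.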
Abeta rescue – A-beta toxicity reversal in yeast. yeast expressing A-beta42, growth rescue, OD600, 48 h; response scale: 0% DMSO, 100% iron-clioquinol control. Potency, µM (titrated, usually from 46.1 µM), actives largely listed as activators. 410,000 tested, 0.063% active. AID 1347071; further: nearly all actives have a fitted effect of over 55% in size
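Yeast A-beta toxicity model in growth medium with pinned compounds, 48 h at 30 C; growth read as absorbance at 600 nm. Normalized to FeCl3/clioquinol equimolar mix (positive) and DMSO (negative).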
Glioma ERSR ind – inducers of ER stress response in human glioma cells. U87-MG GRP78 promoter luciferase reporter, 16 h. 420,000 tested, 0.02% active. Potency, µM, hits mostly activators; further: series mostly up to about 76 µM; nearly all actives have a fitted effect of over 35% in size
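ERSR induction read as luciferase luminescence (Bright-Glo, 10 min at room temperature) in stably transfected human U87-MG glioma cells exposed to compounds for 16 h, using GRP78 as sensor.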
MBNL1 CUG block – MBNL1-poly(CUG) RNA binding inhibition. Q9NR56. TR-FRET MBNL1-His/biotin-(CUG)12 binding, 665/545 ratio. Potency, µM (series often up to 57.5 µM), most hits filed as inhibitors. 280,000 tested, 0.036% active. AID 2675; active means well fitted inhibition curve with a large enough effect in the signal ratio, with a control signal flat, not every such curve was filed as active; inconclusive means small, poorly fitted or top-dose-only effect, or effect the other way, or a change in a side signal; inactive means no such curve, though single readings can be large or run the other way; the % refers to the signal ratio
Target sequence (Q9NR56 whole entry, looked up): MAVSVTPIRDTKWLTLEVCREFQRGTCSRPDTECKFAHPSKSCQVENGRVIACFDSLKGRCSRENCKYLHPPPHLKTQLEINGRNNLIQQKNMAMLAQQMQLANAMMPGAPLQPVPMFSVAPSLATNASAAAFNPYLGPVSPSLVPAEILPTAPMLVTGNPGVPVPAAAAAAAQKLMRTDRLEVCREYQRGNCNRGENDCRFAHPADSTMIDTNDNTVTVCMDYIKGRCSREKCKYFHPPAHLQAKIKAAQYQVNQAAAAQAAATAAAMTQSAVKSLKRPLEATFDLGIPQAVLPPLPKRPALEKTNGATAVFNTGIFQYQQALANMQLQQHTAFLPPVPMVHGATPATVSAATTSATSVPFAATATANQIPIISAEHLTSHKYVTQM
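Compounds (final 92 nM to 58 uM) are added to His-tagged MBNL1 and biotin-(CUG)12, then terbium anti-His antibody and streptavidin-XL665 (5 nM final). After 60 min at room temperature, the 665/545 nm ratio is read.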
aSyn yeast inh – rescues yeast growth from alpha-synuclein toxicity. Potency, µM (series often up to 46.1 µM), usual class: activators. Yeast expressing alpha-synuclein, growth rescue, BacTiter-Glo, 24 h. 370,000 tested, 0.14% active; further: nearly all actives have a fitted effect of over 65% in size
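Readout is rescue of growth in alpha-synuclein-expressing yeast, so inhibitors of toxicity appear as activators. Growth after 24 hr at 30 deg C in galactose medium is quantified by luminescence.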
Numbers stand for hits; n = inactive; u = inconclusive; x = not tested or not shown; [ ] = remark or other dose. Unless noted, the call rests on the fitted dose curve; in most records, active means well fitted curve in the direction sought with a large enough effect; inconclusive means small, poorly fitted or top-dose-only effect, or another doubt; inactive means no such curve, though single readings can be large; an effect the other way counts as inactive or inconclusive.

SMILES	FUS yeast rescue	TDP43 rescue	Abeta rescue	Glioma ERSR ind	MBNL1 CUG block	aSyn yeast inh
CN(C)Cc1c(C(=O)N/N=C/c2ccc(OCc3c(F)cccc3Cl)cc2)nnn1-c1nonc1N	n	11µM	n	n	n	n
O=C(O)/C=C/C(=O)Nc1cccc2c1-c1ccccc1C2=O	x	20µM	n	n	x	n
COc1ccccc1NC(=O)Cn1nnc(-c2ccccc2NC(=O)c2cc3ccccc3oc2=O)n1	25µM	n	n	n	n	n
CN(C)c1ccc2c(-c3ccccc3)c3ccc(=[N+](C)C)cc-3oc2c1	x	x	x	n	x	x
O=C1Nc2ccc(I)cc2C1=Cc1cc(Br)c(O)c(Br)c1	x	x	x	n	x	3.2µM
COc1cc(CN2CCOc3ccc(CN4CCC(Oc5cccnc5)CC4)cc3C2)ccc1F	x	x	x	n	x	x
C#CCN1CC(N(C)CCOC(=O)c2ccc(F)cc2)CS1(=O)=O (configuration not stated)	n	x	x	x	x	x
CCOC(=O)c1ccc(S(=O)(=O)NCC(c2ccc(N(C)C)cc2)c2c[nH]c3ccccc23)cc1 (configuration not stated)	u	3.2µM	n	n	x	n
COc1ccc(C2=NN(C(=O)c3cccs3)C(c3ccccc3O)C2)cc1 (configuration not stated)	n	n	n	u	n	n
COC(=O)c1cn([C@@H]2C[C@@H](C(=O)Nc3cccc(SC)c3)N(C3CCCC3)C2)nn1	x	x	x	n	x	x
O=C(Nc1ccccc1N1CCN(C(=O)c2ccc(Cl)cc2)CC1)c1cccc(F)c1	n	u	n	n	n	n
C/C(=N/Nc1ncc(Br)cn1)c1ccc(Br)cc1	n	28.2µM	n	n	n	n
COc1ccc(-c2csc(C(O)c3ccc(F)c(OC)c3)n2)cc1 (configuration not stated)	u	22µM	u	n	x	18µM
Cc1ccc2nc(-c3ccco3)c(CC(C)(C)C)n2c1	n	11.2µM	n	n	x	n
COc1cc(C(O)c2nc(-c3ccc(F)cc3OC)cs2)ccc1F (configuration not stated)	n	25µM	n	n	x	u
CC(C)NC(=O)c1cn(C2CCCN(C(=O)c3cc4ccccc4oc3=O)C2)nn1 (configuration not stated)	x	x	x	n	x	x
Cc1ccc(NC(=O)C2COc3ccccc3O2)c(C)c1 (configuration not stated)	n	11µM	n	n	n	n
O=C(Cc1ccc(-n2cccc2)cc1)N1CCN(c2ccccc2F)CC1	x	18µM	n	n	n	n
Cn1c(NC(=O)c2ccc(F)cc2)nc2ccccc21	n	28.2µM	n	n	n	n
CC1CCCN(c2nc3c(c(=O)n(C)c(=O)n3C)n2Cc2ccccc2)C1 (configuration not stated)	n	18µM	n	n	n	n
CCOC(=O)c1sc(NNC(=O)c2ccc(C)cc2)nc1C	n	n	n	n	n	n
COc1ccc(-c2csc(NC(=O)CSCc3c(C)noc3C)n2)c(OC)c1	n	15.8µM	n	n	x	n
C=CC(=O)NC1CCCCN(C(C)C)C1=O (configuration not stated)	n	x	x	x	x	x
Cc1ccc(-n2c(SCc3nc4ccccc4[nH]3)nnc2-c2ccccn2)cc1	n	x	x	x	x	x
O=C(/C=C/c1ccccc1)NC(=S)NNC(=O)Cc1cccs1	n	11µM	u	n	n	20µM
SMILES	FUS yeast rescue	TDP43 rescue	Abeta rescue	Glioma ERSR ind	MBNL1 CUG block	aSyn yeast inh
Cc1cccc(NC(=O)c2cc(S(=O)(=O)N(C)c3ccc(F)cc3)ccc2Cl)n1	n	11µM	n	n	x	n
COc1ccc(N2CCN(CCCNC(=O)CCc3cccc(Cl)c3)CC2)cc1	n	x	x	x	x	x
CC1(C)N=C(SCC(=O)Nc2ccc(Cl)cc2Cl)C(c2ccccc2)=N1	n	n	n	n	n	n
COc1cc(CN2CCC3(CC2)c2ccccc2[C@@H](NC(=O)c2ccccc2OC)[C@@H]3O)ccc1F	x	x	x	n	x	x
COc1cc2c(cc1OC)C(COc1ccc(F)cc1)N(C(=O)Cc1ccc(F)cc1)CC2 (configuration not stated)	n	x	n	n	x	x
COc1ccccc1NC(=O)CSc1nnc(-c2ccoc2C)o1	n	u	n	n	x	n
Cc1cc(N/N=C/c2ccc(F)cc2)nc(-n2nc(C)cc2C)n1	n	n	12.6µM	n	n	n
COc1ccc(/C=C(\C#N)C(=O)Nc2cccnc2)cc1	x	n	n	n	n	n
COC(=O)c1cn(-c2ccc3c(c2)[C@@]2(CC(=O)N(C)C2c2ccccc2)C(=O)N3CC(C)C)nn1 (some centres not stated)	n	x	x	x	x	x
O=C(/C=C/c1ccco1)Oc1cc(Br)cc(/C=N/NC(=O)c2ccccc2O)c1	n	n	n	n	n	22µM
O=C1C=C(c2ccc(-c3ccccc3)cc2)C[C@@H](c2ccc(F)cc2)C1	n	n	n	n	x	n
Cc1ccc(S(=O)(=O)NC(=O)c2cc(C)n(-c3ccc(N(C)C)cc3)c2C)cc1	u	35µM	n	n	n	n
COc1cccc(-c2nc(CC(=O)O)cs2)c1OC	n	n	n	n	n	n
COc1ccc(-c2nc(NC(=O)c3[nH]c(C)c(C(C)=O)c3C)sc2C)cc1	n	35µM	n	n	n	n
O=S(=O)(c1ccccc1F)N1CCC(Oc2ccc(-n3cnnn3)cc2)CC1	n	12.6µM	u	n	n	n
N#Cc1nc(/C=C/c2ccc(F)cc2)oc1N1CCCCCC1	n	11.2µM	n	n	x	x
O=C(Nc1nc2c(Br)cccc2s1)c1ccc2c(c1)OCCO2	n	x	x	x	x	x
COCCn1c(CN2CCN(c3cccc(Cl)c3)CC2)nc2c1c(=O)n(C)c(=O)n2C	n	n	n	n	n	n
CN(C(=O)C1CCCN(c2ncnc3c2nc2n3CCCCC2)C1)c1cccc(Cl)c1 (configuration not stated)	n	16µM	n	n	n	n
CCN(CC)c1nc(NC2CCN(C)CC2)c2cc(OC)c(OC)cc2n1	x	x	x	x	x	n
Cn1ncc(Cl)c1C(=O)N1CCN(c2ccc(Cl)c(Cl)c2)CC1	u	13µM	n	n	n	n
Cn1ncc(S(=O)(=O)Cc2ccccc2)c(Br)c1=O	x	x	x	n	x	u
CCCC(=O)NC(c1ccc(Cl)cc1Cl)c1ccc2cccnc2c1O (configuration not stated)	n	x	u	n	n	u
CO[C@H]1C=CO[C@@]2(C)Oc3c(C)c(O)c4c(O)c(c(C=NN5CCN(C)CC5)c(O)c4c3C2=O)NC(=O)C(C)=CC=C[C@H](C)[C@H](O)[C@@H](C)[C@@H](O)[C@@H](C)[C@H](OC(C)=O)[C@@H]1C	18µM	n	n	n	u	n
Cc1ccc(C2=NOC(=O)/C2=C\c2ccccc2)cc1	n	25µM	u	n	x	n
O=C(Nc1ccc(F)cc1)c1ccc(CSc2ccc(Cl)cc2)o1	n	n[1.82 µM]	u	n	n	n
C[C@@H]1CN(Cc2ccc3c(c2)CN(Cc2cccn2-c2ccccn2)CCO3)C[C@H](C)O1	x	x	x	n	x	x
